Test results reported in PubChem BioAssay (NCATS).
Results filed as inconclusive are left out. Where a call stands in place of a potency, no number is given. Calls of active or inactive are those of the source. Unless noted, the call rests on the fitted dose curve; in most records, active means well fitted curve in the direction sought with a large enough effect; inconclusive means small, poorly fitted or top-dose-only effect, or another doubt; inactive means no such curve, though single readings can be large; an effect the other way counts as inactive or inconclusive.

Assays:
[1] = qHTS for differential inhibitors of proliferation of Plasmodium falciparum line HB3 (AID 1886); conditions: Potency: Plasmodium falciparum HB3 proliferation inhibition;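 further: parasites grown with compound for 72 h before SYBR Green readout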; further: potency means the concentration at half of the fitted maximal effect
[2] = target: Ferritin light chain (Equus caballus) (UniProt P02791); assay: qHTS Validation Assay for Identification of Novel General Anesthetics (AID 2323); further: series mostly up to about 77 µM
Summary of the method: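 Competitive displacement of the profluorescent anesthetic 1-AMA (50% saturated, PBS) from 10 uM apoferritin, 10 min, room temperature. Activity is normalized 380/535 nm fluorescence; concentration-response fitted with a four-parameter Hill equation.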

[3] = target: ATP-dependent DNA helicase Q1 (Homo sapiens) (UniProt P46063); assay: qHTS Validation Assay for Inhibitors of RecQ-Like Dna Helicase 1 (RECQ1) (AID 2353)
Summary of the method: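 50 nM RECQ1T1 preincubated 15 min with compound in Tris pH 8.0 buffer with MgCl2, DTT, Tween-20 and 2.5 ug/ml poly(dI-dC); started with 200 nM TAMRA/BHQ-2 forked duplex and 2 mM ATP. Unwinding read as fluorescence (525/598 nm), two reads 2 h apart.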

[4] = Cytometric Cell-Based qHTS for Inhibitors of the mTORC1 Signaling Pathway in MEF (Tsc2-/-, p53-/-) Cells (AID 2660);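 further: Tsc2 and p53 null MEFs carrying empty vector with compound for 24 h; percent of cells above a phospho-rpS6 to PI ratio cutoff in each well; series mostly up to about 38 µM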
Summary of the method: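 Readout: Alexa-488 phospho-rpS6 (Ser235/236) intensity divided by PI intensity, thresholded against 7.5 nM rapamycin wells and reported as % positive cells. PI cell count served as the viability measure. Compound exposure was 24 hrs at 37 degree Celsius.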

[5] = High Content Imaging Cell-Based qHTS for Inhibitors of the mTORC1 Signaling Pathway in MEF (Tsc2-/-, p53-/-) Cells (AID 2666);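 further: percent of cells scored positive for phospho-rpS6 Ser235/236 immunostaining by imaging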
Summary of the method: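 Cells were plated, dosed with compound after 24 hrs, and incubated another 24 hrs at 37 degree Celsius. Fixed cells were immunostained for phospho-rpS6 Ser235/236 and counterstained, and the normalized signal was scored as % active cells against rapamycin and DMSO controls.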

[6] = High Content Imaging Cell-Based qHTS for Inhibitors of the mTORC1 Signaling Pathway in MEF Cells (AID 2667);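 further: Tsc2-/- p53-/- MEFs stably re-expressing wild-type Tsc2 exposed 24 h; series mostly up to about 38 µM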
Summary of the method: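 Immunofluorescence for rpS6 phosphorylation in MEFs of Tsc2-/-, p53-/- background rescued with WT Tsc2. Compound exposure lasted 24 hrs. Inhibition was scored against rapamycin-treated control wells.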

[7] = Cytometry Cell-Based qHTS for Inhibitors of the mTORC1 Signaling Pathway in MEF cells (AID 2668); further: potency means the concentration at half of the fitted maximal effect
Summary of the method: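 Phospho-rpS6 (Ser235/236) immunofluorescence over PI signal, scored as % positive cells using thresholds from 7.5 nM rapamycin and DMSO wells, after 24 h compound exposure of WT-Tsc2-rescued Tsc2-/-, p53-/- MEFs. PI cell count recorded for viability.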

[8] = Validation screen for small molecules that induce DNA re-replication in MCF 10A normal breast cells (AID 463097); further: nearly all actives have a fitted effect of over 60% in size; further: potency means the concentration at half of the fitted maximal effect
Summary of the method: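 Read-out is Hoechst total nuclear intensity by fluorescence scanning imager, flagging increased high-DNA-content nuclei. Compounds were incubated with MCF 10A cells for 48 hr (37 C, 5% CO2) before 40 min staining.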

[9] = target: Ubiquitin carboxyl-terminal hydrolase 2 (Homo sapiens) (UniProt O75604); assay: qHTS Validation Assay for Inhibitors of Ubiquitin-specific Protease USP2a Using CHOP2 as the Reporter (AID 463106)
Summary of the method: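 10nM USP2 core + cpd, 30min RT; add 25nM Ub-CHOP2/25nM substrate; 60min RT; FI 485/531nm. Buffer Tris pH 8.0, CaCl2, BME, CHAPS. Norm. to NEM = 100% inhibition; time-zero read flags fluorescent artifacts.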

[10] = target: DNA polymerase III PolC-type (Bacillus subtilis (strain 168)) (UniProt P13267); assay: qHTS Validation Assay for the Inhibitors of DNA Replication in Gram-Positive Bacteria (AID 485295);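 further: reconstituted holoenzyme with PolC plus beta clamp SSB and primase; PicoGreen fluorescence of double-stranded DNA made on primed circular M13 template; series mostly up to about 57 µM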
Summary of the method: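 Double-stranded DNA product detected by PicoGreen fluorescence after EDTA quench. Compound incubated with B. subtilis holoenzyme (PolC, beta subunit, SSB, primase) before substrate addition; primed replication of M13Gori with dNTPs and NTPs at room temperature; DMSO defines 0% inhibition.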

[11] = target: Tumor susceptibility gene 101 protein (Homo sapiens) (UniProt Q99816); assay: qHTS Validation Assay for Iinhibitors of HIV-1 Budding by Blocking the Interaction of PTAP/TSG101 (AID 485342; calls by dose curve)
Summary of the method: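 Fluorescence polarization of 50 nM FITC-PTAP peptide bound to 10 uM Tsg101 binding domain was read after 20 min room-temperature incubation with compounds, in 10 mM HEPES pH 7.5, 0.15 M NaCl, 0.01% Tween 20.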

[12] = qHTS Validation Assay to Find Inhibitors of Chronic Active B-Cell Receptor Signaling (AID 485345; active means well fitted curve in the direction sought with a large enough effect in the main read-out, with a control signal flat, not every such curve was filed as active)
Summary of the method: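 Read-out: ratio of filter-corrected green (IkappaBalpha fusion) to red (native) luciferase signal in doxycycline-induced TMD8 cells after 4 h at 37C. Titration spanned 46 uM–3 nM; Data were normalised to basal cells and 10 uM MG-132 wells.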

[13] = target: Beta-2 adrenergic receptor (Homo sapiens) (UniProt P07550); assay: qHTS validation assay of beta-arrestin-biased ligands of beta2-adrenergic receptor (AID 485366)
Summary of the method: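 Tango cells (recombinant beta2-AR with recombinant beta-arrestin; recruitment releases tTA driving luciferase) were treated with compounds titrated up to 46 microM for 18 hr at 37 degrees C. Luminescence gave %Activity, and concentration-response curves were curve-classified.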

[14] = target: ATP-dependent 6-phosphofructokinase (Trypanosoma brucei brucei) (UniProt O15648); assay: qHTS Validation Assay to Find Inhibitors of T. brucei phosphofructokinase (AID 485368); conditions: outcome: dose series up to 57.5 µM
Summary of the method: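 Compounds (up to 57 uM, titration series) were pinned into substrate buffer, then 1.25 nM PFK added; after 45 min at room temperature, ADP product was quantified by ADP-Glo luminescence and concentration-response curves fitted.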

[15] = Quantitative high throughput screen for delayed death inhibitors of the malarial parasite plastid, 48 hour incubation (AID 488752); further: nearly all actives have a fitted effect of over 65% in size; further: potency means the concentration at half of the fitted maximal effect
Summary of the method: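 One parasite generation (48 h, 37 C, 5% CO2) of luciferase-reporter P. falciparum in erythrocytes is run with test compound; decreased luminescence indicates inhibited growth.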

[16] = target: Thioredoxin reductase 1, cytoplasmic (Rattus norvegicus) (UniProt O89049); assay: qHTS Assay for Substrates of Mammalian Selenoprotein Thioredoxin Reductase 1 (TrxR1) (AID 488772);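 further: NADPH fluorescence in the first read after selenite addition and not the 8 min delta; series mostly up to about 57 µM; a drop in NADPH fluorescence below the no-compound background marks a TrxR1 substrate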
Summary of the method: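 Quantitative HTS in Tris-HCl buffer at pH 7.5 with EDTA and Tween-20, using rat TrxR1, 400 uM NADPH and 400 uM selenite (final). A fall in initial NADPH fluorescence relative to background marked substrate behaviour.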

[17] = target: RecQ-like DNA helicase BLM (Homo sapiens) (UniProt P54132); assay: qHTS Validation Assay for Inhibitors of Bloom's syndrome helicase (BLM) (AID 2364)
Summary of the method: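 Forked 20-bp duplex substrate (200 nM, TAMRA/BHQ-2) plus 2 mM ATP added after 15 min compound preincubation with 50 nM enzyme, pH 8.0, poly(dI-dC) 2.5 ug/ml. Strand separation followed by fluorescence (525/598 nm) over 2 h, normalized to enzyme-free and DMSO controls.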

[18] = Quantitative high throughput screen for delayed death inhibitors of the malarial parasite plastid, 96 hour incubation (AID 488745); further: nearly all actives have a fitted effect of over 70% in size; further: potency means the concentration at half of the fitted maximal effect
Summary of the method: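 Growth of reporter-bearing P. falciparum in red cells is measured after 96 h with compound, covering two erythrocytic cycles. Luminescence from the integrated luciferase serves as the growth signal.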

[19] = qHTS Assay for Modulators of Human Peripheral Myelin Protein 22 (PMP22) Expression/Activity (AID 1967; active means well fitted curve in the direction sought with a large enough effect in the signal ratio; the % refers to the signal ratio)
Summary of the method: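 Readout is the corrected green/red luminescence ratio after 24 h compound exposure, normalised to untreated cells (0%). Engineered MSC80 mouse Schwann cells express green luciferase from the mouse Pmp22 promoter and red luciferase from EF-alpha as internal control.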

[20] = qHTS Assay for Identification of Small Molecule Inducers of Hypoxia Response (AID 2120; active means well fitted curve in the direction sought with a large enough effect in the signal ratio, with a control signal flat, not every such curve was filed as active; the % refers to the signal ratio)
Summary of the method: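 Induction of beta-lactamase reporter activity was measured in CellSensor HRE-bla ME-180 cells after 17 h compound treatment at 37 degrees C, using CCF4 substrate and the 460nm/530nm emission ratio to derive AC50 values.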

ATP-dependent DNA helicase Q1 (Homo sapiens), sequence (P46063 whole entry, looked up): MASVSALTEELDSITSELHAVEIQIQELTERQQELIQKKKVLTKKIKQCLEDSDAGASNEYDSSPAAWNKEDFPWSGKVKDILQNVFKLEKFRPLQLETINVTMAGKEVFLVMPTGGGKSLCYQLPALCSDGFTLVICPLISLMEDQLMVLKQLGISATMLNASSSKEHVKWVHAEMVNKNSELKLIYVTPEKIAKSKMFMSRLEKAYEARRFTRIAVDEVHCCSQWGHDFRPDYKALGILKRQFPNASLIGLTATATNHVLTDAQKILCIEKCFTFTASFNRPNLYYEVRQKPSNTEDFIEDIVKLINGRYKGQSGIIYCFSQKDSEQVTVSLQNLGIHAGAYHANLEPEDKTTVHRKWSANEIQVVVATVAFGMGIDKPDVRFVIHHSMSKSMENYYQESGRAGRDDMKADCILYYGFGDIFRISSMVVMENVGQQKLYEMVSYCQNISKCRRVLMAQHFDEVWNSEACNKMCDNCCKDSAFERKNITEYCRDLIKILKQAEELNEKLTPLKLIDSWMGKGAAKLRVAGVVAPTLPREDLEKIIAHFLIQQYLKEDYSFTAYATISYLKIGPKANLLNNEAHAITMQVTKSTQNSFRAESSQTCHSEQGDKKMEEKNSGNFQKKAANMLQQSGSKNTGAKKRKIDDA
Tumor susceptibility gene 101 protein (Homo sapiens), sequence (Q99816 whole entry, looked up, the tested form may be a part): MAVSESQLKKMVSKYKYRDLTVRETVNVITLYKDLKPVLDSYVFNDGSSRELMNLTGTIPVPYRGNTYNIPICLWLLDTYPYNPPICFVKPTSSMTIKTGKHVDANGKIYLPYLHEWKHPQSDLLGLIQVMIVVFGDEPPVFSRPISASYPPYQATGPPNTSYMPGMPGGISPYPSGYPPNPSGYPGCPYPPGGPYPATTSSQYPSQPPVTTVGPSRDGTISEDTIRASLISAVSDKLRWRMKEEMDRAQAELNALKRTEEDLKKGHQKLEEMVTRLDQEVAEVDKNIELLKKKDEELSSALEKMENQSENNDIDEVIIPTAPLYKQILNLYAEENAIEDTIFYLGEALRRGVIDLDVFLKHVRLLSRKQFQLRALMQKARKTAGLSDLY
ATP-dependent 6-phosphofructokinase (Trypanosoma brucei brucei), sequence (O15648 whole entry, looked up): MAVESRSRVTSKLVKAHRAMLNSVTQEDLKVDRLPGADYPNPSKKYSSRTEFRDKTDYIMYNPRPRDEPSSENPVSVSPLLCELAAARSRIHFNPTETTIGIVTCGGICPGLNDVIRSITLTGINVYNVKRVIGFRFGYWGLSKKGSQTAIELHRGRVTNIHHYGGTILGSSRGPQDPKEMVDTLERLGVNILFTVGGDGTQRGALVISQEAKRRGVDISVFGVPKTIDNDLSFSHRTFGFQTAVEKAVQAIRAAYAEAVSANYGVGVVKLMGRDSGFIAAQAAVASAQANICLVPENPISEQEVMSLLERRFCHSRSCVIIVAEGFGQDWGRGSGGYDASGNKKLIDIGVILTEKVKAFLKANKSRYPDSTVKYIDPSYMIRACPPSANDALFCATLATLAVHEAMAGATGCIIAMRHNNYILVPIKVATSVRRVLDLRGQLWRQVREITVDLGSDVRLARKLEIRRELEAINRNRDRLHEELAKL
RecQ-like DNA helicase BLM (Homo sapiens), sequence (P54132 whole entry, looked up): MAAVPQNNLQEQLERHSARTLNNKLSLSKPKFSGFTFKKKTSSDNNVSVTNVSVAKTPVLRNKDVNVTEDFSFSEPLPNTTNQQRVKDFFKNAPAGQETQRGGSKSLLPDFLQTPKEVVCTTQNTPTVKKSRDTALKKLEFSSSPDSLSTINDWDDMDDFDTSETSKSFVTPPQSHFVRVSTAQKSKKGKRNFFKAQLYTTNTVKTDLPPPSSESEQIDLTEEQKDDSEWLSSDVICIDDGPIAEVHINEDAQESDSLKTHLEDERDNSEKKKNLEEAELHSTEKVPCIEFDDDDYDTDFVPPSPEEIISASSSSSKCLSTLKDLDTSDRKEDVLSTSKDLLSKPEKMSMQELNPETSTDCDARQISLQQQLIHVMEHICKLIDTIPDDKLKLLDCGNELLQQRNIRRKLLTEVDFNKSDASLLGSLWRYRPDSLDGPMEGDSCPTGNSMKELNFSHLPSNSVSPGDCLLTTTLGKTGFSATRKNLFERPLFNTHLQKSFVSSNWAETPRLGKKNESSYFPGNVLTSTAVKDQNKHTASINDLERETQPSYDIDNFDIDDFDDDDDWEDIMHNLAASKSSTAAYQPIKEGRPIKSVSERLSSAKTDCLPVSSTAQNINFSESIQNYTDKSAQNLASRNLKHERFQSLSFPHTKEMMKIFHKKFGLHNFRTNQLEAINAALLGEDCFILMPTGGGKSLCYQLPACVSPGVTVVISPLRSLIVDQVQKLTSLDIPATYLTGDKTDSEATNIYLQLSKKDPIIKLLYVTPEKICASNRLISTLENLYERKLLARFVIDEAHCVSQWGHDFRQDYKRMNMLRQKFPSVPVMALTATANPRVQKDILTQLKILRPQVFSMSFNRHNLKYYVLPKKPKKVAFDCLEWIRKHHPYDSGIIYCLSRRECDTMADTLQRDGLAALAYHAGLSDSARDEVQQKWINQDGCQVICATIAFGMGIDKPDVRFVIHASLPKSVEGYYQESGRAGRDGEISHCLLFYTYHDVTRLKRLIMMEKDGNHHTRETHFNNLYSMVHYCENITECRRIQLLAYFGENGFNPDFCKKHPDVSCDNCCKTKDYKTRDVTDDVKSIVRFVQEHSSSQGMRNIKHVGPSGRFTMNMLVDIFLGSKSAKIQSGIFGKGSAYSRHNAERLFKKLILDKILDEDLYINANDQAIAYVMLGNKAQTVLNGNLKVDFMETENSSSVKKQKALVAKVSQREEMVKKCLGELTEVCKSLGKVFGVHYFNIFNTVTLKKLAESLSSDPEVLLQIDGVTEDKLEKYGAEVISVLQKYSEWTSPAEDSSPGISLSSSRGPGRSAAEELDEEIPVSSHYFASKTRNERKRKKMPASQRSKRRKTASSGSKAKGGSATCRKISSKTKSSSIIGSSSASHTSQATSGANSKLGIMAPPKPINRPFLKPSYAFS
Beta-2 adrenergic receptor (Homo sapiens), sequence (P07550 whole entry, looked up): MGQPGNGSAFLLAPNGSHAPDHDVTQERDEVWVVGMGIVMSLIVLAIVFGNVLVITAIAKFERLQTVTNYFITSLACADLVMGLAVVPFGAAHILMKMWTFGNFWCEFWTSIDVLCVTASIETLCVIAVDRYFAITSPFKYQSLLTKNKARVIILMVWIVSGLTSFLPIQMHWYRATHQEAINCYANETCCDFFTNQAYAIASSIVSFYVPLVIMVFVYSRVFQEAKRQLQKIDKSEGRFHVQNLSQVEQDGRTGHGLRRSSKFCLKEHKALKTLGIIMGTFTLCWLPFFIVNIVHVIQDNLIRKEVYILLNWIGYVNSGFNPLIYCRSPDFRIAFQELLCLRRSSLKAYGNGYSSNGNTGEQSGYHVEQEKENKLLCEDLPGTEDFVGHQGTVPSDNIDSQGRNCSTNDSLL
Ubiquitin carboxyl-terminal hydrolase 2 (Homo sapiens), sequence (O75604 whole entry, looked up): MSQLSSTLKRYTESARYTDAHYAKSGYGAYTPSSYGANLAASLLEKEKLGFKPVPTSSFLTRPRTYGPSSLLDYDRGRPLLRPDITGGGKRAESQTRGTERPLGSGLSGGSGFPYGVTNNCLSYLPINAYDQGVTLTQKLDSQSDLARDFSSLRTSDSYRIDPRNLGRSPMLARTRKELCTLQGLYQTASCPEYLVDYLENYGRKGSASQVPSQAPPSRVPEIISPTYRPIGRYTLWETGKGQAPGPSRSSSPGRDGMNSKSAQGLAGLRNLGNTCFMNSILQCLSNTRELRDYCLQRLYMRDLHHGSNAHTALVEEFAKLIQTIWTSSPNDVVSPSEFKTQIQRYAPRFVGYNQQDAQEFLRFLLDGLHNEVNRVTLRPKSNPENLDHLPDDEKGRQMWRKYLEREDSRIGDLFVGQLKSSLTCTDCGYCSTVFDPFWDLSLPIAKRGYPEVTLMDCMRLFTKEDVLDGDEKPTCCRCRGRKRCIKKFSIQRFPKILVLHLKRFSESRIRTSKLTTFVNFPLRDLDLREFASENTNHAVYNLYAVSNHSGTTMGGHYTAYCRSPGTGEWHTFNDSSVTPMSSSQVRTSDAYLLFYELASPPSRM
Thioredoxin reductase 1, cytoplasmic (Rattus norvegicus), sequence (O89049 whole entry, looked up): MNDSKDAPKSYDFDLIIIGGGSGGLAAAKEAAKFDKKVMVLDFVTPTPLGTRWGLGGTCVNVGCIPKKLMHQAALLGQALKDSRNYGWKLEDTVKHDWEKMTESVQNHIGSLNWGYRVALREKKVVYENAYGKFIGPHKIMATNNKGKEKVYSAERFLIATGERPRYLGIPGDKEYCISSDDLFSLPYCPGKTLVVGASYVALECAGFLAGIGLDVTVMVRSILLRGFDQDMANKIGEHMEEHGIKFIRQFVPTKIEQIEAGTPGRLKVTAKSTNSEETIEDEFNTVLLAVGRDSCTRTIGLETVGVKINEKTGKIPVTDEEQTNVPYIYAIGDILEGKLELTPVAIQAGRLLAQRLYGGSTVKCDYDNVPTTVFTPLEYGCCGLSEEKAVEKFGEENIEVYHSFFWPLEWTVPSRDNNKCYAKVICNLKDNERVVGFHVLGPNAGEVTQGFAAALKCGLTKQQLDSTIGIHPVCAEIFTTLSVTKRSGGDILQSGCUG
Ferritin light chain (Equus caballus), sequence (P02791 2-175 limits assumed): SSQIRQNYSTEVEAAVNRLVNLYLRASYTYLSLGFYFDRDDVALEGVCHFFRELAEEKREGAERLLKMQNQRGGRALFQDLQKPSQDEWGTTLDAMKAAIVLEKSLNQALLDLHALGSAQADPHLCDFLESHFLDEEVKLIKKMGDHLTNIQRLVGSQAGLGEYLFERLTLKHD

SMILES	Potency [1]	outcome [2]	Potency [3]	outcome [4]	Potency [5]	Potency [6]	Potency [7]	Potency [8]	outcome [9]	Potency [10]	outcome [11]	Potency [12]	outcome [13]	outcome [14]	Potency [15]	outcome [16]	Potency [17]	Potency [18]	outcome [19]	outcome [20]
CC[N+](C)(C)c1cccc(O)c1	inactive	inactive	inactive	inactive	inactive	inactive	inactive	inactive	inactive	inactive	inactive	inactive	inactive	inactive	inactive	inactive	–	–	–	–
O=C(CCCN1CCC(O)(c2cccc(C(F)(F)F)c2)CC1)c1ccc(F)cc1	10 µM (active)	–	inactive	–	inactive	–	13.1 µM (active)	–	inactive	inactive	–	inactive	inactive	–	13.1 µM (active)	inactive	inactive	9.28 µM (active)	–	–
CN(C)CCN(Cc1cccs1)c1ccccn1	inactive	–	inactive	inactive	inactive	inactive	inactive	–	inactive	inactive	inactive	inactive	inactive	inactive	inactive	inactive	inactive	inactive	–	–
O=C(O)CN(CCN(CC(=O)O)CC(=O)O)CCN(CC(=O)O)CC(=O)O	inactive	inactive	inactive	inactive	–	inactive	inactive	–	inactive	inactive	inactive	inactive	inactive	–	inactive	inactive	–	–	–	–
CCc1cccc(N(C)C(N)=Nc2cccc3ccccc23)c1	11.2 µM (active)	–	inactive	inactive	inactive	–	–	inactive	inactive	inactive	inactive	–	inactive	–	inactive	inactive	inactive	–	–	–
COc1cc(Cc2cnc(N)nc2N)cc(OC)c1OC	–	inactive	inactive	inactive	–	inactive	inactive	inactive	inactive	inactive	inactive	inactive	–	inactive	inactive	inactive	–	inactive	inactive	–
Nc1ncn([C@@H]2O[C@H](CO)[C@@H](O)[C@H]2O)c(=O)n1	inactive	inactive	inactive	–	–	–	–	3.16 µM (active)	inactive	inactive	–	–	inactive	–	inactive	inactive	–	inactive	–	–
NC(=Nc1ccccc1)Nc1ccccc1	–	–	–	–	–	–	–	–	–	–	–	–	–	–	–	–	–	–	–	inactive
c1cc(CN2CCCCC2)cc(OCCCNc2nc3ccccc3s2)c1	11.2 µM (active)	–	inactive	inactive	inactive	–	16.5 µM (active)	–	inactive	inactive	inactive	–	inactive	–	8.28 µM (active)	inactive	inactive	2.94 µM (active)	–	–
